The full data set covers some 8,800 targets. This sample favours those with a hit. About 0.5% of all pairs of compound and target were hits.
Assays:
Experiment in all cases: log2 fold change, soluble protein after heating vs DMSO (PISA); higher = thermal stabilisation; K562 lysate, 10 uM; active = over 0.2 and 3.5 SD of the protein, either way, in both replicates (recomputed)
[1] = compound: C1=CC=C(C=C1)[C@H](COC2=CC3=C(C=C2)NC(=O)N3)NC(=O)C4=CC=CN(C4=O)CC5=CC(=C(C=C5)F)F
Method in brief: (§1)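 Following dounce homogenisation of K562 pellets in PBS pH 7.4 with 1 mM MgCl2, crude extract at 1 mg/mL protein was incubated for 30 min with 10 μM compound. Aliquots were then heated for 3 min over 48°C-58°C and pooled, NP-40 was added to 0.5% at 4°C, and soluble protein was recovered as the supernatant at 21,000xg for 90 min. Channel-sum-equalised TMTpro 16plex LC-MS/MS quantified this protein. Each value, from duplicates, is a log-two fold change in thermal stability relative to solvent controls.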

[2] = compound: CC1=C(SC2=C1C(=N[C@H](C3=NN=C(N32)C)CC(=O)N)C4=CC=C(C=C4)Cl)C
Method in brief: as §1

[3] = compound: Cc1sc2c(c1C)C(c1ccc(Cl)cc1)=N[C@@H](CC(=O)OC(C)(C)C)c1nnc(C)n1-2
Method in brief: as §1

[4] = compound: c1ccc([C@@H]2C[C@H]2NC2CCNCC2)cc1
Method in brief: as §1

[5] = compound: CC1=C2C(=CC=C1)N=C(N(C2=O)C3=CC=CC=C3C)CN4C=NC5=C(N=CN=C54)N
Method in brief: as §1

Measured: log2 fold change

WIPI1 (UniProt Q5MNZ9)
inactive: [1] 0.094 | [2] 0.023 | [3] 0.035 | [4] -0.031

ZNF281 (UniProt Q9Y2X9)
inactive: [3] -0.02

YBEY (UniProt P58557)
inactive: [5] 0.046 | [3] -0.016

USP10 isoform 2 (UniProt Q14694)
inactive: [1] -0.038 | [2] 0.029 | [5] 0 | [3] -0.013 | [4] 0.023

ZDHHC17 (UniProt Q8IUH5)
Sequence of UniProt Q8IUH5 (Q8IUH5 whole entry, looked up): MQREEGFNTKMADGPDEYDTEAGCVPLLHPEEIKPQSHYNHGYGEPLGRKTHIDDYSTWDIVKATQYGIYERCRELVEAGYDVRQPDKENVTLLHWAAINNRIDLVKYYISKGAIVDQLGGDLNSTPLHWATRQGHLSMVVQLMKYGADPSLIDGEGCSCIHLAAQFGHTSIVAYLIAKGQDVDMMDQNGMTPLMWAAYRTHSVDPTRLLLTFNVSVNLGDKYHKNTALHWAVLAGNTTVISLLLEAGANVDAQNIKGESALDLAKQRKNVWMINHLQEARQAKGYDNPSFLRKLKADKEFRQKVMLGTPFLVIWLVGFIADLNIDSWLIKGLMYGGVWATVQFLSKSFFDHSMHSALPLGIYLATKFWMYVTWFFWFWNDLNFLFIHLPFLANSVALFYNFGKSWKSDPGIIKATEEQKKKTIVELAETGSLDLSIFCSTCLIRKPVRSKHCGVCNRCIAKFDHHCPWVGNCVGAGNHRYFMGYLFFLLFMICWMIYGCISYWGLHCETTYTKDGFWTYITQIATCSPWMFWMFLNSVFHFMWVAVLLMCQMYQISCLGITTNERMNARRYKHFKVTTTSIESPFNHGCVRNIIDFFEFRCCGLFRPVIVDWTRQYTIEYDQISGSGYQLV
inactive: [5] 0.057 | [3] -0.181 | [4] -0.578

ZSCAN21 (UniProt Q9Y5A6)
inactive: [4] -0.074

XAB2 (UniProt Q9HCS7)
inactive: [1] -0.009 | [2] 0.05 | [5] 0 | [3] -0.018 | [4] 0.035

WSB1 (UniProt Q9Y6I7)
inactive: [3] 0.036 | [4] -0.036

ZNF146 (UniProt Q15072)
inactive: [3] -0.059

ZMYND8 isoform 19 (UniProt Q9ULU4)
inactive: [1] -0.006 | [2] -0.011 | [5] 0.055 | [3] 0.011 | [4] -0.026

ZYG11A (UniProt Q6WRX3)
inactive: [1] -0.075 | [2] -0.13 | [4] -0.012

VAMP2 (UniProt P63027)
Sequence of UniProt P63027 (P63027 whole entry, looked up): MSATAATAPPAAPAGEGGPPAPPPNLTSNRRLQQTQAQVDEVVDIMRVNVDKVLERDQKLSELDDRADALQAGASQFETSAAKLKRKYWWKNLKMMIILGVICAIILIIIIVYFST
inactive: [1] -0.045 | [2] -0.053 | [5] -0.024 | [3] 0.014 | [4] 0.081

VPS72 (UniProt Q15906)
inactive: [5] 0.027 | [3] -0.015 | [4] -0.035

XPO6 (UniProt Q96QU8)
inactive: [1] -0.053 | [2] 0.057 | [5] 0.023 | [3] 0.039 | [4] -0.045

VTN (UniProt P04004)
inactive: [1] -0.009 | [2] -0.039 | [5] -0.094 | [3] -0.053 | [4] -0.222

VAV1 (UniProt P15498)
Sequence of UniProt P15498 (P15498 whole entry, looked up): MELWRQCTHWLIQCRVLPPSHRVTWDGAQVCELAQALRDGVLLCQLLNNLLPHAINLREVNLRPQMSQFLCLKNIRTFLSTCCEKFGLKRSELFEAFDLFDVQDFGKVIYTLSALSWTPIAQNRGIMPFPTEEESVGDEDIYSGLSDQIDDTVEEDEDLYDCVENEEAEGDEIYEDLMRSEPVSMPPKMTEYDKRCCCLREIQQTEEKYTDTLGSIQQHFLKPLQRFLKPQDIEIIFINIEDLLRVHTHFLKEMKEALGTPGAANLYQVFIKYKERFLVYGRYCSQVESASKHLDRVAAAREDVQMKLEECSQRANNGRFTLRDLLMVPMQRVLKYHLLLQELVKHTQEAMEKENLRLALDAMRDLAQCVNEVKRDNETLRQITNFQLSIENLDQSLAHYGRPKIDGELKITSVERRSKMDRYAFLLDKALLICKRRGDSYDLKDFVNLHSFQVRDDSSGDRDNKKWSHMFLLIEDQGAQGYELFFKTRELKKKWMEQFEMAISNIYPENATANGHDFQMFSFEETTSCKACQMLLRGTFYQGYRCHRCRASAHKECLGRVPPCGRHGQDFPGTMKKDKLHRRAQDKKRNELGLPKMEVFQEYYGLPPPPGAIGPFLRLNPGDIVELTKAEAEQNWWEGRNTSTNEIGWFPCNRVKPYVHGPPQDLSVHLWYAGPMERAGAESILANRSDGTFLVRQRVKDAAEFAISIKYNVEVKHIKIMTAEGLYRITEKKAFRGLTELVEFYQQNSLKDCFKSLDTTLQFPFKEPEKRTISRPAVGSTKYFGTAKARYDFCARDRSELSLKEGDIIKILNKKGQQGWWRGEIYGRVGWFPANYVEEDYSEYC
inactive: [1] -0.025 | [2] 0.001 | [5] -0.011 | [3] -0.017 | [4] -0.068

ZNF845 (UniProt Q96IR2)
inactive: [1] -0.239 | [2] 0.048 | [5] 0.114 | [3] -0.058 | [4] 0.083

WIPI2 isoform 6 (UniProt Q9Y4P8)
inactive: [1] 0.092 | [2] 0.088 | [4] -0.073

ZMYM1 (UniProt Q5SVZ6)
Sequence of UniProt Q5SVZ6 (Q5SVZ6 whole entry, looked up): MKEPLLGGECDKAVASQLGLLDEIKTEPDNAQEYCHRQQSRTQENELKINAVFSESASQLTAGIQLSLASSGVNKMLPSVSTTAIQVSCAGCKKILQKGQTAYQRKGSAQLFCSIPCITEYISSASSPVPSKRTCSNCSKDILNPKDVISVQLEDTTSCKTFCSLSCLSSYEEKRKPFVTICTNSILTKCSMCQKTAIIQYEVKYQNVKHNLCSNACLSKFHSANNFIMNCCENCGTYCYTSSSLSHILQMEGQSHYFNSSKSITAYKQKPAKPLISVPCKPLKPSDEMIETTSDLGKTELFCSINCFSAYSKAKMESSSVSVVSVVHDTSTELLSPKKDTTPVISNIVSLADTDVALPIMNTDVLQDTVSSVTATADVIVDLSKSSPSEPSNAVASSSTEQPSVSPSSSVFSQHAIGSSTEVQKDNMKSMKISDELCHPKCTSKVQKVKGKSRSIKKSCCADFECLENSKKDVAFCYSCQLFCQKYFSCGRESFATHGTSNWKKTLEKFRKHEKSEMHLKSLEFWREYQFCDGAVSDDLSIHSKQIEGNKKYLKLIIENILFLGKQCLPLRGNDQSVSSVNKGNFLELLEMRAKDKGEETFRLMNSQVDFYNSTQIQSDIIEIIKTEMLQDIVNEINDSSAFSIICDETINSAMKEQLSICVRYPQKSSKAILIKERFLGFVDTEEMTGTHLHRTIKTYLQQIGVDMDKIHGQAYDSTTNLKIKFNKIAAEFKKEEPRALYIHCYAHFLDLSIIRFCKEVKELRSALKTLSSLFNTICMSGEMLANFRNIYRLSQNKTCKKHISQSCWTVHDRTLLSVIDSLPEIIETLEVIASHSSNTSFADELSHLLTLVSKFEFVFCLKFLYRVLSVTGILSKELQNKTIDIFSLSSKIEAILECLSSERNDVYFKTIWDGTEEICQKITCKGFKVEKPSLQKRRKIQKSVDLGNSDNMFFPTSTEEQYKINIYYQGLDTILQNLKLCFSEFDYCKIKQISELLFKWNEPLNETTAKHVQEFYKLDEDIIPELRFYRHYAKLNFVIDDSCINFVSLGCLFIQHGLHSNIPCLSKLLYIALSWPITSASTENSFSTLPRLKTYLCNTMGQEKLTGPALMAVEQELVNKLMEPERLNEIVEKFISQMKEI
inactive: [1] 0.009 | [2] 0.099 | [5] -0.012 | [3] 0 | [4] -0.2

WAS (UniProt P42768)
Sequence of UniProt P42768 (P42768 whole entry, looked up): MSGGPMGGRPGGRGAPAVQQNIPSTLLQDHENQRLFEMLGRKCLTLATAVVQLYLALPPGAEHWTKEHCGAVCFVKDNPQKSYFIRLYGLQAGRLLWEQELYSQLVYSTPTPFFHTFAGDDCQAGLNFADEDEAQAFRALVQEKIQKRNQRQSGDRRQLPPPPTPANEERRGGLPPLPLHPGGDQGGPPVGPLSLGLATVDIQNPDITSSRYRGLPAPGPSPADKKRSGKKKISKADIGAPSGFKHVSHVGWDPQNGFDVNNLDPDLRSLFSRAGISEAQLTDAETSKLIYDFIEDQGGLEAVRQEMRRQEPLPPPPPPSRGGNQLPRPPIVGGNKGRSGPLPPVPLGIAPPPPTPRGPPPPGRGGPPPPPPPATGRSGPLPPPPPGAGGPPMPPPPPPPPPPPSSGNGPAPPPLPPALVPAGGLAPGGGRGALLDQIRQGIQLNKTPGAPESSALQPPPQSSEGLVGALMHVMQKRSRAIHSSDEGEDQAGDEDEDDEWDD
inactive: [1] 0.003 | [2] -0.006 | [3] -0.095 | [4] 0.053

YRDC (UniProt Q86U90)
inactive: [1] -0.009 | [2] 0.02 | [5] -0.046 | [3] -0.029 | [4] -0.053

VASN (UniProt Q6EMK4)
inactive: [3] -0.017

ZSWIM8 isoform 4 (UniProt A7E2V4)
Sequence of UniProt A7E2V4 (A7E2V4 whole entry, looked up): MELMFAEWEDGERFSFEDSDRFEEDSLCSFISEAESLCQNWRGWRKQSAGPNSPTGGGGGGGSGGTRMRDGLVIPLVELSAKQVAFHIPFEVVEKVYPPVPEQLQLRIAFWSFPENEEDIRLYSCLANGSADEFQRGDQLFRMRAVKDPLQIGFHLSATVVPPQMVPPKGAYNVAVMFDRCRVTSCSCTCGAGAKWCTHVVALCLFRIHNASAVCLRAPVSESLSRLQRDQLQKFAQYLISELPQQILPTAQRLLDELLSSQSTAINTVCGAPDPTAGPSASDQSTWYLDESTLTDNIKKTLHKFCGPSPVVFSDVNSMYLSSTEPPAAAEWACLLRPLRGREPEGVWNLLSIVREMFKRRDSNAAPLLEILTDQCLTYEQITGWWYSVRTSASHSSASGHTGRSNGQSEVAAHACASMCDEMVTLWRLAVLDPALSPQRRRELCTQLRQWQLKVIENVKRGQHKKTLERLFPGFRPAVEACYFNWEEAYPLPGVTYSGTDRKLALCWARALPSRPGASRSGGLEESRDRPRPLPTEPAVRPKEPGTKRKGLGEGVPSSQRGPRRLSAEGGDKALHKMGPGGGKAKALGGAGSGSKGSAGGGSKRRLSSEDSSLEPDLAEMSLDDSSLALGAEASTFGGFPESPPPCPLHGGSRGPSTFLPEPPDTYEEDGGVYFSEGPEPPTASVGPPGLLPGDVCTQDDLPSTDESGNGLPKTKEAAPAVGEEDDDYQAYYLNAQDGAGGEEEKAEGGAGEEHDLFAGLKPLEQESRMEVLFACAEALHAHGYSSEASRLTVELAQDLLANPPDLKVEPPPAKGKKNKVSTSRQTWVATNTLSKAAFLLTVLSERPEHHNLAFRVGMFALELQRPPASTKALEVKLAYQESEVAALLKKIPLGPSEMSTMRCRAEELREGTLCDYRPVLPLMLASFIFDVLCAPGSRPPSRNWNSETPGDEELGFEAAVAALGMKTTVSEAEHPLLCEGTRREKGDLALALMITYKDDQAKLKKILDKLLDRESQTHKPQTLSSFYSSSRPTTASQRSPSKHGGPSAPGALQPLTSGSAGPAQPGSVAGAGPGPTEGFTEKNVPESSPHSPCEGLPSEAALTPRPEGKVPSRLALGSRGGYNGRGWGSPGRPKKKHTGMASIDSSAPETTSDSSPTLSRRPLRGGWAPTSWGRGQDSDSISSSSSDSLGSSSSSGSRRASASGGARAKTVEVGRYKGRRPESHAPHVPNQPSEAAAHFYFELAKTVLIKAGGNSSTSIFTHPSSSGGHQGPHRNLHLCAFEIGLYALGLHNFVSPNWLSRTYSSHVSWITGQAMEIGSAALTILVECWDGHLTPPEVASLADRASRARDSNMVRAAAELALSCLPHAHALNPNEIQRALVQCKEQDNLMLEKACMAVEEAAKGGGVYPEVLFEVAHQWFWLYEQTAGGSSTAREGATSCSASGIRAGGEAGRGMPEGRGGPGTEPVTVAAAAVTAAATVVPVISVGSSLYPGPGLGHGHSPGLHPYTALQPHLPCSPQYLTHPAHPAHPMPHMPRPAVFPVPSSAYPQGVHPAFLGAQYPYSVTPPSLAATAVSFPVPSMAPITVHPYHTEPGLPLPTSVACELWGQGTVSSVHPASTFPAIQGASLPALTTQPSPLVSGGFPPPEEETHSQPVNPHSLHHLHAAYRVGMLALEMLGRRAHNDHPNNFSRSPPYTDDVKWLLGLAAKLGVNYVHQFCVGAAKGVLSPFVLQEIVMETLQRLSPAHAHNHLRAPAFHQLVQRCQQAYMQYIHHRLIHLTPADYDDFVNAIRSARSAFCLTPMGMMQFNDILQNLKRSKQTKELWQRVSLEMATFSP
inactive: [1] 0.076 | [2] -0.038 | [5] 0.071 | [3] 0.013 | [4] 0.03

UTRN isoform 2 (UniProt P46939)
inactive: [1] 0.026 | [2] 0.037 | [4] 0.062

ZKSCAN8 (UniProt Q15776)
inactive: [5] -0.065 | [3] -0.026

ZNF346 (UniProt Q9UL40)
inactive: [1] 0.031 | [2] -0.017 | [4] -0.086
active: [3] -0.205

ZNF598 isoform 3 (UniProt Q86UK7)
inactive: [1] -0.037 | [2] -0.014 | [5] 0.006 | [3] 0.034 | [4] 0.025

ZBTB40 (UniProt Q9NUA8)
active: [4] -0.432
inactive: [5] -0.06 | [3] -0.004
